# Compound activity (PubChem)
# Rows were chosen to be rich in hits. Some 19% of all compounds tested hit in one or more screens of this group.
# HepG2 viability = counter-screen for TGF-b inhibitors: cytotoxicity in HepG2 cells; HepG2 CAGA-GFP viability, ATP luminescence, 18 h; Potency, µM (titrated, usually from 46.1 µM), actives largely listed as cytotoxic; hit rate 0.76% among 410,000; AID 588856
#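 CellTiter-Glo luminescence gave cytotoxicity after 18 hours at 37 degrees C. The cells were HepG2 CAGA-GFP in 1% FBS DMEM, stimulated with 500 pg/mL TGF-beta after compound addition. %Activity was normalised to no-cell wells (complete cell-killing) and DMSO (no toxicity), and curves were fitted and classified.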
# TGFb inhibitor = inhibitors of TGF-b signaling | HepG2 CAGA-GFP TGF-b/SMAD3 reporter, GFP fluorescence, 18 h; TGF-beta stimulated, 500 pg/mL final | Potency, µM (top dose mostly 46.1 µM), usual class: inhibitors | hit rate 1.2% among 410,000; further: nearly all actives have a fitted effect of over 65% in size
#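 HEPG2 CAGA-GFP reporter cells (1000/well, DMEM with 1% FBS) received compounds, then recombinant TGF-beta at 500 pg/mL final for 18 hours at 37 degrees C. Per-cell GFP summed per well was normalised to unstimulated and stimulated DMSO controls before curve fitting.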
# TDP1 cell noCPT = qHTS for Inhibitors of human tyrosyl-DNA phosphodiesterase 1 (TDP1): qHTS in cells in absence of CPT; DT40 Tdp1-/- hTDP1 cells, no CPT, ATP luminescence, 48 h; Potency, µM (titrated, usually from 46.2 µM), actives largely listed as inhibitors; hit rate 15% among 420,000; AID 686978, 2013; further: nearly all actives have a fitted effect of over 55% in size
#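 A cellular qHTS used chicken DT40 cells lacking endogenous Tdp1 but carrying stably transfected human TDP1. Compounds were applied without camptothecin, and cell growth kinetics were judged by ATP-dependent luminescence after ≥48 hr.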
# TDP1 cell CPT = growth inhibition of DT40 Tdp1-/-;hTDP1 cells with camptothecin (screen for TDP1 inhibitors); chicken DT40 Tdp1-/-;hTDP1 cells + 20 nM CPT, ATP luminescence, 48 h; Potency, µM (doses to about 46.2 µM), usual class: inhibitors; hit rate 12% among 420,000; AID 686979; further: nearly all actives have a fitted effect of over 55% in size
#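 Chicken DT40 Tdp1-/- cells complemented with human TDP1, 400 cells/well, exposed to compounds plus 20 nM camptothecin for at least 48 h at 37 C; viability read as ATP content by CellTiter-Glo luminescence.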
# S-ASM inh = inhibitors of human secretory acid sphingomyelinase | P17405 | hit rate 0.006% among 340,000 | Potency, µM (doses to about 57.5 µM), usual class: inhibitors | AID 504937 | placental ASM, HMU-PC fluorogenic substrate, 60 min
# Target sequence (P17405 47-631 limits assumed): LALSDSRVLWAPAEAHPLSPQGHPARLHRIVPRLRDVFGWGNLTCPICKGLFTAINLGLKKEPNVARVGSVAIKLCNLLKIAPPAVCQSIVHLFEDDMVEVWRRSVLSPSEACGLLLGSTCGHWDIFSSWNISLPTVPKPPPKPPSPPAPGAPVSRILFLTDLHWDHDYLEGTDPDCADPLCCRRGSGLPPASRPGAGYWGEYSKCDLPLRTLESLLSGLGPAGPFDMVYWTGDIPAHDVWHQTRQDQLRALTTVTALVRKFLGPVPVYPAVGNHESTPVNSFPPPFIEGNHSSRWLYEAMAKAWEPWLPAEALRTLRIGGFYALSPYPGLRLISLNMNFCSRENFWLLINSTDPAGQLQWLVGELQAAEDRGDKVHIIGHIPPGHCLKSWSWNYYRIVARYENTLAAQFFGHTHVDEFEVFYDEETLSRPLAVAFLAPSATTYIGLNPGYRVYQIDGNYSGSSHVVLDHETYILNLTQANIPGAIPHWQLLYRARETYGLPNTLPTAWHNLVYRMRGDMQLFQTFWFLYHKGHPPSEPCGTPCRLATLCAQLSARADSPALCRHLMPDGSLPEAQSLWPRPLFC
#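 qHTS format. ASM enzyme prepared from human placenta hydrolyses the fluorogenic substrate HMU-PC0 (9 uM final) over 60 min at 37 °C after a 10 min compound preincubation.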
# IL1B secr inh = blocks inflammasome-driven IL-1 beta release; THP-1 LPS/ATP IL-1B secretion, AlphaLISA, 16 h; stronger effect = lower value; activity change, % at 57.5 µM; hit rate 4.7% among 360,000; AID 743279; in the data active means activity change below about -50%; inconclusive means mostly about -30% to -49%
#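 THP-1 cells pretreated 1 hr with compounds (up to 57.5 uM final), then stimulated with LPS (250 ng/mL final) plus ATP (1.25 mM final); secreted IL-1B measured by AlphaLISA after 16 hr, decreased signal indicating inhibition.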
# Numbers stand for hits; – = inactive; ? = inconclusive; · = no result given; ! = repeats disagree; [ ] = remark or other dose. Unless noted, the call rests on the fitted dose curve; in most records, active means well fitted curve in the direction sought with a large enough effect; inconclusive means small, poorly fitted or top-dose-only effect, or another doubt; inactive means no such curve, though single readings can be large; an effect the other way counts as inactive or inconclusive.
SMILES,HepG2 viability,TGFb inhibitor,TDP1 cell noCPT,TDP1 cell CPT,S-ASM inh,IL1B secr inh
COC(=O)N(C)C[C@@H]1OCc2cnnn2CCCC(=O)N([C@H](C)CO)C[C@@H]1C,–,–,–,–,·,–
CC(=O)c1cccc(Nc2c3c(nc4nc(-c5cccs5)nn24)CCCC3)c1,–,?,18µM,?,·,·
COc1ccc(OCCn2cc(/C(N)=N/O)c3ccccc32)cc1,–,–,?,–,–,-57
COc1ccc2cc(CN(CC3CCCO3)C(=S)Nc3ccccc3)c(=O)[nH]c2c1 (stereo unspecified),–,–,6.5µM,5.2µM,–,?
C=Cc1ccc(Cn2c(C(=O)O)c(CNCc3ccccc3)c3ccc(C)cc32)cc1,20µM,?,4.6µM,7.3µM,·,·
COc1cccc(NC(=O)CN(C)C(=O)c2cn(-c3ccccc3)nc2-c2cccnc2)c1,–,–,?,?,–,–
Cc1cc2oc(C(=O)N(Cc3ccccc3F)C3CCS(=O)(=O)C3)c(C)c2cc1Cl (stereo unspecified),–,?,16µM,?,·,·
Cc1c(C(=O)NCc2ccc3c(c2)OCCO3)sc(=O)n1Cc1ccccc1F,–,–,?,?,·,–
COc1ccc(OC)c(/C=C/c2nc3ccccc3nc2C)c1,–,–,?,?,·,·
COc1cc(NC(=O)NCCn2nnc3cc(S(=O)(=O)N(C)C)ccc32)cc(OC)c1,–,–,–,–,·,·
Cc1cccc(N2CCN(S(=O)(=O)c3ccc4c(c3)CC(C)N4C(=O)C3CC3)CC2)c1C (stereo unspecified),–,?,23µM,?,–,–
Cn1nc(C(C)(C)C)cc1NC(=O)Nc1cc(Cl)cc(Cl)c1,15.8µM,?,?,16.4µM,–,-98.0
CC1C(=O)N(Cc2cn(Cc3ccco3)nn2)CCS(=O)(=O)N1Cc1ccc(-c2ccccc2C(F)(F)F)cc1 (stereo unspecified),–,?,?,?,·,-59.5
CSc1nc2ccccc2n1CC(=O)Nc1cc(C(F)(F)F)ccc1N1CCOCC1,–,?,16µM,21µM,–,–
Cc1csc2nc(O)c(C(=O)NC3CCCCCC3)c(=O)n12,–,–,5.2µM,?,–,–
COc1ccc(CN2CCN(S(=O)(=O)c3ccc(NC(C)=O)cc3)CC2)c(OC)c1OC,–,?,?,16.4µM,–,–
O=C(C[n+]1ccncc1)c1ccc(Br)cc1,–,–,?,?,·,·
CCOc1ccc(N2C(=O)CC(NC3CCN(C(=O)c4cccs4)CC3)C2=O)cc1 (stereo unspecified),–,–,–,–,–,–
CCc1nc2ccccc2c(C(=O)OCc2nnc(-c3ccccc3)o2)c1C,–,–,?,18µM,–,–
COc1ccccc1NC(=O)Cn1c(=O)n(C)c(=O)c2sc3c(c21)COC(C)(C)C3,–,–,–,–,–,–
COc1ccc(C)cc1S(=O)(=O)N1CCCC(N2CCN(c3ccccc3)CC2)C1 (stereo unspecified),–,–,21µM,?,·,–
O=C(/C=C/c1ccc2c(c1)S(=O)(=O)N(Cc1ccccc1)[C@H]2CC(=O)N1CCOCC1)N1CCOCC1,–,–,?,?,–,–
COc1ccc(C(C[N+](=O)[O-])c2c(-c3ccccc3)cc3ccccn23)cc1OC (stereo unspecified),–,–,14.6µM,7.31µM,–,–
COc1ccc(CCNC(=S)NCc2ccc(Cl)c(Cl)c2)cc1OC,–,?,?,–,–,-85.3
CCn1cc(C(=O)N2CCN(c3cc(Cl)ccc3C)CC2)c2cc(OC)c(OC)cc2c1=O,–,?,?,12µM,·,·
SMILES,HepG2 viability,TGFb inhibitor,TDP1 cell noCPT,TDP1 cell CPT,S-ASM inh,IL1B secr inh
CC(C)C[C@@H](COCc1cccc(Cl)c1)N1CCN(C(=O)c2cccc(C(F)(F)F)c2)CCC1=O,·,·,16µM,?,·,?
COc1ccc(-c2c(=O)n(OC)c3ccccc3[n+]2[O-])cc1OC,–,–,15µM,12µM,–,–
CCOC(=O)[C@]12CCCC=C1N(Cc1cccc3ccccc13)C(=O)[C@H](CC(=O)NCc1ccc(OC)c(OC)c1)C2,·,·,16µM,?,·,-69
CN1CCC(N(C)C(=O)c2sc3cc(F)ccc3c2Cl)CC1,–,–,–,–,–,–
O=C(NCCc1ccccc1)[C@@H]1CC=C[C@@H]2CCN(C3CC3)C(=O)[C@@H]21,–,–,–,–,·,·
C/C(=N\NC(=O)c1ccc(CSc2cccc3cccnc23)cc1)C1CCCCC1,–,?,–,–,–,–
CCCCNc1c(-c2cc3ccccc3o2)nc2nc(C)cc(C)n12,·,·,23.1µM,?,·,–
CN(C)CCOC(=O)c1ccc2c(c1)S(=O)(=O)c1ccccc1C2=O,–,–,–,–,–,–
Cc1ccc(N2CC(NS(=O)(=O)c3cc(F)ccc3F)CC2=O)cc1C (stereo unspecified),–,–,–,–,·,–
CC(C)S(=O)(=O)c1csc(NC(=O)Nc2cccc([N+](=O)[O-])c2)c1Cl,–,–,15µM,16µM,–,–
Cc1ccc(NC(=O)CNc2cccc(S(=O)(=O)N3CCCC3)c2)cc1F,–,?,?,–,–,-67
CC(=O)N1c2c(cc(Br)cc2S(=O)(=O)Nc2ccccc2C)CC1C (stereo unspecified),–,–,?,?,·,·
Cc1ccsc1C=Nc1ccc(O)cc1,–,?,?,?,–,-99
CCOc1cc(N2CCOCC2)c(OCC)cc1NC(=O)COC(=O)c1cc2ccccc2cc1O,–,–,?,?,–,–
CCc1nc2ccccc2c(C(=O)OCc2nc3ccccc3c(=O)[nH]2)c1C,–,–,4.6µM,3.3µM,–,-56
